Data: ChEMBL document CHEMBL3988442, “University of Dundee, Small-Polar-MMV Screening Library” (2021)
The campaign covered roughly 48,000 compounds. About 13,000 (27%) showed an effect of 50% or more. The list shows a part of the results.

The compounds below were run on Wolbachia pipientis (assay: Anti-Wolbachia Cell-Based Screen). Details: 5 µM.
Assay type: functional
Parameters: scale not given: in the data most compounds retested in dose-response had high values

Row | SMILES | Percent Effect [%]
1 | CCc1nc(CN2CCCN(c3ncnc4ccccc34)CC2)no1 | 29.73
2 | Cc1ncsc1CN1Cc2cnn(C)c2C(COCC2CC2)C1.O=C(O)C(F)(F)F.O=C(O)C(F)(F)F (stereo not given) | -6.117
3 | O=C(O)C(F)(F)F.O=C(c1ccsc1)N1CCO[C@@H]2CN(Cc3nccs3)C[C@@H]2C1 | 102
4 | Cc1cccc(CN2C[C@@H]3COC[C@]3(CNC(=O)N3CCCC3)C2)n1.O=C(O)C(F)(F)F.O=C(O)C(F)(F)F | 5.948
5 | CN(Cc1ccncc1)C(=O)c1ccc(F)c(NS(C)(=O)=O)c1 | 4.431
6 | CNC(=O)CN(C)Cc1ccc(F)cc1Cl | -1.762
7 | O=C(Nc1cnc2n1CCCC2)c1cccc(NC(=O)C2CCCC2)c1 | 10.86
8 | CNC(=O)CCc1cc(C)nc(C2CCCN2)c1 (stereo not given) | -6.068
9 | CCOCCn1c(=O)n(CCC(C)C)c2ncc(C(=O)O)cc21 | -3.937
10 | Cc1ncsc1CCC(=O)N1CCCC1c1cccnc1 (stereo not given) | -20.99
11 | CN(Cc1cnn(C)c1)C(=O)c1ccnc(OC2CCC2)c1 | -14.79
12 | O=C(c1nc(N2CCCC2)ncc1Cl)N1CCN(Cc2ccsc2)CC1 | 11.05
13 | COc1cccc(CNc2c(C)nn(C(C)C)c2C)c1.Cl | -5.673
14 | CC(=O)NC[C@]1(O)CCN(C(=O)c2ccc3c(c2)CCC3)C[C@H]1O | 101.7
15 | Cc1nccc(C2CN(C(=O)c3cncnc3)C2)n1 | 123.7
16 | Cc1noc(C)c1CN(C)c1ncnc2onc(C)c12 | 10.95
17 | O=C(Nc1cc(C(F)(F)F)c[nH]c1=O)N1CCSCC1 | 108.7
18 | CC(C)n1nc2c(cc1=O)CN(Cc1nnc(C3CC3)o1)CC2 | 15.52
19 | COc1c(CNCc2ccc(C(=O)N(C)C)cc2)c(C)nn1C.Cl | -9.305
20 | CC(=O)NCCCSC1CCN(c2ccccc2F)C1=O (stereo not given) | -10.73
21 | CCO[C@H]1CN(CC2CCOCC2)[C@@H]2CCCO[C@H]12.O=C(O)C(F)(F)F | 93.44
22 | Cc1ccc(CCCC(=O)N2CCC(=O)Nc3cccnc32)s1 | 9.523
23 | CC(NC(=O)Nc1nccs1)c1cccnc1 (stereo not given) | -1.338
24 | CC(Sc1nnc(C2CC2)n1CC(N)=O)c1ccc(Cl)cc1 (stereo not given) | 0.3539
25 | CC(C)=CCC/C(C)=C/CC(C)(C)CNCc1ccco1 | -15.73
26 | O=c1c2ccccc2ncn1Cc1cc(C2CC2)[nH]n1 | 98.49
27 | c1cnnc(N[C@@H]2CC[C@@H]3CN(Cc4ccc5cc[nH]c5c4)C[C@@H]32)c1 | 79.05
28 | O=S(=O)(C1CC1)N1CCCn2nnc(Cn3cccc3)c2C1 | 109
29 | CC(C)c1nnsc1CN1CCc2[nH]nc(-c3ccc(Cl)cc3)c2C1 | -32.01
30 | CCOCCOC(C)C(=O)Nc1nccn1Cc1ccccc1 (stereo not given) | -11.15
